Screens as filed in PubChem.
Only some compounds are listed: those with a hit (about 2.8% of all), similar ones and a draw of the others.
Pol beta inh: qHTS Assay for Inhibitors of DNA Polymerase Beta; P06746; Pol beta primer extension/strand displacement, fluorescence kinetic; Potency, µM (top dose mostly 114 µM), usual class: inhibitors; 1.3% of 340,000 active
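Preincubation: enzyme (10 nM) with compound, 15 min, RT. Reaction: substrate added to 50 nM final. Reads: 0 and 10 min. Analysis: normalized, Hill fit.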
Pol eta inh: qHTS for Inhibitors of Polymerase Eta; 1.2% of 390,000 active; recombinant Pol eta, fluorescent DNA replication assay; AID 588591, 2011; DNA polymerase eta (Homo sapiens), Q9Y253; Potency, µM (top dose mostly 114 µM), most hits filed as inhibitors
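Pol eta at 10 nM preincubated with compounds 15 min at room temperature; reaction started with fluorescent substrate (50 nM final) and read kinetically at 0 and 10 min.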
WRN helicase inh: qHTS for Inhibitors of WRN Helicase; WRN helicase unwinding, fluorescent forked duplex, kinetic; Potency, µM (doses to about 114 µM), usual class: inhibitors; 0.46% of 360,000 active; AID 651768, 2012; also: nearly all actives have a fitted effect of over 55% in size
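Enzyme (20 nM final) and test compound sit together 15 min at room temperature before substrate addition. Substrate is a single-forked duplex oligonucleotide (100 nM) labelled with fluorophore and quencher, with 2 mM ATP; helicase unwinding raises red fluorescence, read kinetically.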
POLK inh: qHTS for Inhibitors of Polymerase Kappa; DNA polymerase kappa (Homo sapiens), Q9UBT6; purified Pol kappa, fluorescent DNA synthesis assay, 10 min; Potency, µM (titrated, usually from 107 µM), actives largely listed as inhibitors; 0.53% of 400,000 active; AID 588579, 2011
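10 nM Pol kappa preincubated 15 min at room temperature with compounds, then reaction started with substrate at 50 nM final. Fluorescence read kinetically at 0 and 10 min; buffer-only wells served as negative control.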
Pol iota inh: qHTS for Inhibitors of Polymerase Iota. Pol iota fluorescent replication assay, 10 min. 1% of 390,000 active. Potency, µM (titrated, usually from 115 µM), hits mostly inhibitors. AID 588590, 2011. DNA polymerase iota (Homo sapiens), Q9UNA4
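Fluorescent replication assay read twice, at 0 min and 10 min after adding 50 nM (final) substrate. Enzyme (10 nM) and compounds were first incubated 15 min at room temperature; enzyme-free buffer wells were negative controls.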
PI5P4K alpha inh: qHTS for Inhibitors of phosphatidylinositol 5-phosphate 4-kinase (PI5P4K); PI5P4Kalpha enzyme, ADP-Glo luminescence, 60 min; hits give low values; Phosphatidylinositol 5-phosphate 4-kinase type-2 alpha (Homo sapiens), P48426; 1.2% of 330,000 active; max response, %; active = max response of -50% or lower; inconclusive = between -30% and -50%; inactive = -30% or higher; also: value at the top dose of about 77 µM
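Human PI5P4Kalpha with substrate in 0.038 M HEPES pH 7.4, 0.28 mM EGTA, 0.1% CHAPS, 5% DMSO; reaction started with 5 microM ATP (final), 60 min at room temperature. ADP formed read by ADP-Glo luminescence.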
Large screens that a line does not name were inactive. Unless noted, calls follow the shape of the dose curve; as a rule, active = well fitted curve in the direction sought with a large enough effect; inconclusive = small, poorly fitted or top-dose-only effect, or another doubt; inactive = no such curve, though single readings can be large; an effect the other way counts as inactive or inconclusive.

O=c1c(-c2cc(O)c(O)c(O)c2)coc2cc(O)c(O)c(O)c12	POLK inh 0.4µM (no result: Pol beta inh, Pol eta inh, WRN helicase inh, Pol iota inh, PI5P4K alpha inh)
O=C(COc1ccc2ccccc2c1)Nc1ccc(Cc2ccncc2)cc1	Pol beta inh inconclusive, Pol eta inh inconclusive, Pol iota inh 25µM (no result: PI5P4K alpha inh)
Cc1cc2oc(C(=O)Nc3c(C)n(C)n(-c4ccccc4)c3=O)cc(=O)c2cc1C	none (no result: WRN helicase inh, PI5P4K alpha inh)
O=C1c2cccnc2C(Nc2ccccc2)N1Cc1ccco1 (stereo unspecified)	Pol iota inh 13µM (no result: PI5P4K alpha inh)
COc1ccc(CCN2CC(C(=O)NCc3nc4ccccc4n3C)CCC2=O)cc1 (stereo unspecified)	none
CN(C)c1nc(Nc2ccc(F)cc2)nc(Oc2ccc(F)cc2)n1	none
COc1ccccc1NC(=O)CSc1nc(O)cc(=O)n1-c1ccccc1OC	Pol beta inh inconclusive, Pol iota inh 39.8µM (no result: PI5P4K alpha inh)
Cc1snc(SCC(=O)c2ccc([N+](=O)[O-])cc2)c1C#N	PI5P4K alpha inh -57
CCOC(=O)C1CCCN(C(=O)c2cc(-c3ccncc3)nc3ccccc23)C1 (stereo unspecified)	none (no result: Pol beta inh)
Cc1ccc(NC(=O)Nc2cnc3ccccc3c2)cc1	Pol beta inh 20µM
Nc1ccc(O)cc1	POLK inh 89.1µM, Pol iota inh 7.08µM (no result: Pol beta inh, Pol eta inh, WRN helicase inh, PI5P4K alpha inh)
Cc1nc2[nH]c(=S)[nH]c(=O)c2nc1C	Pol eta inh inconclusive, WRN helicase inh inconclusive (no result: Pol beta inh)
CCOCCCNC(=O)c1oc2ccc3c(c2c1C)C(O)CC(C)(C)O3 (stereo unspecified)	none
CC(C)n1cc(/C=N/NC(=O)COc2cccc3cccnc23)c2ccccc21	Pol beta inh inconclusive, Pol eta inh inconclusive, WRN helicase inh inconclusive, Pol iota inh 7.94µM
O=C(O)c1ccccc1NS(=O)(=O)c1ccc(NN=Cc2ccc(F)cc2)c([N+](=O)[O-])c1	Pol eta inh 35µM, WRN helicase inh inconclusive, PI5P4K alpha inh -58 (no result: Pol beta inh)
Cc1nc2c(=O)[nH]c(=S)n(C)c2nc1C	WRN helicase inh 56.2µM, Pol iota inh inconclusive, PI5P4K alpha inh inconclusive
Cc1cc(C)n(C(=O)N(c2ccccc2)c2ccccc2)n1	Pol beta inh inconclusive
Cc1cc(NC(=O)Cn2c(=O)oc3cc(S(=O)(=O)N4CCCC4)ccc32)ccc1Br	Pol beta inh 13µM (no result: WRN helicase inh, PI5P4K alpha inh)
Cc1cc(C(=O)OCC(=O)Nc2sc3c(c2C#N)CCC(C)C3)c2ccccc2n1 (stereo unspecified)	Pol beta inh 18µM, Pol eta inh 79µM, POLK inh inconclusive, Pol iota inh 56µM
Cc1ccc(C(=O)Nc2ccnc(-c3ccncc3)n2)cc1	Pol beta inh inconclusive
CCOc1ccccc1C=C1SC(=S)NC1=O	Pol eta inh inconclusive, PI5P4K alpha inh -66 (no result: Pol beta inh)
CCc1cccc(C)c1N=Cc1c(O)c2ccccc2oc1=O	none
COC(=O)C1(C(=O)OC)C[C@H](c2cccs2)N(Cc2ccccc2OC)[C@@H]1c1ccc(F)cc1	none (no result: Pol beta inh, Pol eta inh, POLK inh, Pol iota inh)
Cc1c(C(=O)O)cccc1-c1ccc(/C=N/Nc2ccc(Br)cc2)o1	Pol beta inh inconclusive, Pol eta inh 22µM, WRN helicase inh inconclusive, Pol iota inh inconclusive
CN(C)CC(CCC(CN(C)C)C(=O)c1ccccc1)C(=O)c1ccccc1 (stereo unspecified)	WRN helicase inh inconclusive, Pol iota inh 22µM
N=C1S/C(=C\c2cn[nH]c2-c2ccc(F)cc2)C(=O)N1c1ccccc1F	PI5P4K alpha inh -70
Cc1cccc(C(=O)Nc2sc(C)c(-c3ccccc3)c2C#N)c1	Pol iota inh inconclusive
O=C(CCC1N=C2c3ccccc3N=C(SCc3ccc(Cl)cc3)N2C1=O)NCCc1ccccc1 (stereo unspecified)	Pol iota inh 89µM (no result: WRN helicase inh, PI5P4K alpha inh)
